Results filed as inconclusive are left out. The source made the active and inactive calls. Unless noted, calls follow the shape of the full dose curve.
Experiments:
[1] = Validation screen for inhibitors of Lassa infection (AID 463096); also: % is scaled to controls: 0 for no effect and ±100 for the full control effect
[2] = qHTS for Inhibitors of the Functional Ribonucleoprotein Complex (vRNP) of Lassa (LASV) Arenavirus: LASV Primary Screen - GLuc reporter signal (AID 1347082; calls by dose curve; tested in HEK293 reporter line; also: % is scaled to controls: 0 for no effect and ±100 for the full control effect; nearly all actives have a fitted effect of over 60% in size)
[3] = qHTS for Inhibitors of the Functional Ribonucleoprotein Complex (vRNP) of Lassa (LASV) Arenavirus: Viability assay - alamar blue signal for LASV Primary Screen (AID 1347083; calls by dose curve; tested in HEK293 reporter line; also: % is scaled to controls: 0 for no effect and ±100 for the full control effect; nearly all actives have a fitted effect of over 80% in size)
[4] = qHTS for Inhibitors of the Functional Ribonucleoprotein Complex (vRNP) of Lymphocytic Choriomeningitis Arenaviruses (LCMV): Viability assay - alamar blue signal for LCMV Primary Screen (AID 1347085; calls by dose curve; tested in HEK293 reporter line; also: % is scaled to controls: 0 for no effect and ±100 for the full control effect; nearly all actives have a fitted effect of over 80% in size)
[5] = target: Nucleoprotein (Lymphocytic choriomeningitis virus (strain Armstrong)) (UniProt P09992); test: qHTS for Inhibitors of the Functional Ribonucleoprotein Complex (vRNP) of Lymphocytic Choriomeningitis Arenaviruses (LCMV): LCMV Primary Screen - GLuc reporter signal (AID 1347086); also: % is scaled to controls: 0 for no effect and ±100 for the full control effect; nearly all actives have a fitted effect of over 70% in size
Nucleoprotein (Lymphocytic choriomeningitis virus (strain Armstrong)), sequence (P09992 whole entry, looked up): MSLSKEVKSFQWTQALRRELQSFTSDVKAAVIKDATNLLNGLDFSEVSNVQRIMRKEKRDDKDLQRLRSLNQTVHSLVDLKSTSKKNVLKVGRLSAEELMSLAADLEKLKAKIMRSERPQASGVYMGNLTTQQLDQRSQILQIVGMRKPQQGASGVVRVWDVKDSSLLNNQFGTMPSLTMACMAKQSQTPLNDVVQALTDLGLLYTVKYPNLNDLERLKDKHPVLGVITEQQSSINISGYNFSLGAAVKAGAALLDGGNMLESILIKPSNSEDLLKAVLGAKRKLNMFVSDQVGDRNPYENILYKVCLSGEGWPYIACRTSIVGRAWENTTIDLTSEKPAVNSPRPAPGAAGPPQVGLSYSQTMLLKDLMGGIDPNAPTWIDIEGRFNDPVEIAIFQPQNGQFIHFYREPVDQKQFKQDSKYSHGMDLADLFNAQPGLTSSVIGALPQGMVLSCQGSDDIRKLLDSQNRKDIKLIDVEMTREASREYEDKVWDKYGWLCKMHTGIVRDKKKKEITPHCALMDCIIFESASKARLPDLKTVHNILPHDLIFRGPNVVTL

[6] = target: M-phase phosphoprotein 8 (Homo sapiens) (UniProt Q99549); test: qHTS Validation Assay for Inhibitors for MPP8 Chromodomain Interactions with Methylated Histone Tails (AID 488949; active = well fitted curve in the direction sought with a large enough effect; an effect the other way counts as inactive or inconclusive; also: top concentration of the series differs between compounds; % is scaled to controls: 0 for no effect and ±100 for the full control effect; nearly all actives have a fitted effect of over 55% in size)
M-phase phosphoprotein 8 (Homo sapiens), sequence (Q99549 whole entry, looked up): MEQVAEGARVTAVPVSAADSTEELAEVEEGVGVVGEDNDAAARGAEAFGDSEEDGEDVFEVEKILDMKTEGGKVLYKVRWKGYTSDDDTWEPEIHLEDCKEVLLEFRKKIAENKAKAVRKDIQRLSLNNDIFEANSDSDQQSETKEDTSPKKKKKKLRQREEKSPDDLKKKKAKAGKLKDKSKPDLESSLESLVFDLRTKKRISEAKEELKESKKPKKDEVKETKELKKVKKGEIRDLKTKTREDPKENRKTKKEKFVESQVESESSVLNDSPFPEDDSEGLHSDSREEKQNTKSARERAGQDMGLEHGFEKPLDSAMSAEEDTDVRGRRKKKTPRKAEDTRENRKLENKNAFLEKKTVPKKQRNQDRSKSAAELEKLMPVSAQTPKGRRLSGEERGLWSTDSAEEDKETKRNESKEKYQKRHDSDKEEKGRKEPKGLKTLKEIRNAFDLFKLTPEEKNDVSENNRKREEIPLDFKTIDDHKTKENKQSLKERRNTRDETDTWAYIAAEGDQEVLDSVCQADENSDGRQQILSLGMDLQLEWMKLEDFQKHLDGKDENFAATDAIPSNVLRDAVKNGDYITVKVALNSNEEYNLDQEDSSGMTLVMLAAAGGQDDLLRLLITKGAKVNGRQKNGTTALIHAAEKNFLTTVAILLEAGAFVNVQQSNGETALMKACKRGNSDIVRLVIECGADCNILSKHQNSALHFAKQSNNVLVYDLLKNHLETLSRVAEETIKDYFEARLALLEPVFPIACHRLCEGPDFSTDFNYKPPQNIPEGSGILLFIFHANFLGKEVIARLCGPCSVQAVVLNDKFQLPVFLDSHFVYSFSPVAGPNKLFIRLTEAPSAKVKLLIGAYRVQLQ
Method in brief: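 MPP8 (50 nM) was pre-bound to 50 nM biotinylated H3(1-18)K9me3 peptide in PBS pH 7.4 with 0.01% Tween-20. Compounds were then added for 30 min at room temperature, and complex disruption was read by AlphaScreen with streptavidin donor and nickel-chelate acceptor beads.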

[7] = Inducers of the Endoplasmic Reticulum Stress Response (ERSR) in human glioma: Validation (AID 504836; active = well fitted curve in the direction sought with a large enough effect; an effect the other way counts as inactive or inconclusive; also: 0% is about no effect)
Method in brief: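 Stably transfected U87-MG human glioma cells carrying a GRP78-based luminescent sensor were seeded at 1000 cells/well, pin-dosed with compounds and incubated 16 h. Luciferase reagent was then added, and end-point luminescence was read after 10 min at room temperature.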

[8] = target: Cytochrome P450 3A4 (Homo sapiens) (UniProt P08684); test: qHTS Assay for Inhibitors and Substrates of Cytochrome P450 3A4 (AID 884; active = well fitted curve in the direction sought with a large enough effect; an effect the other way counts as inactive or inconclusive; also: nearly all actives have a fitted effect of over 50% in size; also: potency is read from the fitted curve at half-maximal effect; as to activity change, negative = inhibition: % is scaled to controls: 0 for no effect and ±100 for the full control effect)
Cytochrome P450 3A4 (Homo sapiens), sequence (P08684 whole entry, looked up): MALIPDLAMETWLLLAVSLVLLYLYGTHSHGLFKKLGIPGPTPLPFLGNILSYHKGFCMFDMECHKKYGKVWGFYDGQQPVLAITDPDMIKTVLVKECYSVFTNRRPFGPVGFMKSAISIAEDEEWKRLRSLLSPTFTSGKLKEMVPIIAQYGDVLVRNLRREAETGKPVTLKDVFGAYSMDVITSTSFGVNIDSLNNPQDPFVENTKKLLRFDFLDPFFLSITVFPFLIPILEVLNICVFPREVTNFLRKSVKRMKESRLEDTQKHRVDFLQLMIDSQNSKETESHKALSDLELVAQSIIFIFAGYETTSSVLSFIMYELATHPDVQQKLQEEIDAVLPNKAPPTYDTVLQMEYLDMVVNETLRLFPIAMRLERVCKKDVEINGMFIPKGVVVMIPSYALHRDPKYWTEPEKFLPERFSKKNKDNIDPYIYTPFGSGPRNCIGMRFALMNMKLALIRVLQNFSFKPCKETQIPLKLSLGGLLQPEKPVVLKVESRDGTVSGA
Method in brief: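 20 nM human CYP3A4 with 25 uM Luciferin-PPXE (at KM) in 200 mM KPO4, preincubated 10 min with compound; NADPH regeneration started a 60 min RT reaction. Luciferin detected by luminescence, normalized to 57 uM ketoconazole as full inhibition.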

[9] = target: Cytochrome P450 3A4 (Homo sapiens) (UniProt P08684); test: qHTS Assay for Activators of Cytochrome P450 3A4 (AID 885; active = well fitted curve in the direction sought with a large enough effect; an effect the other way counts as inactive or inconclusive; also: nearly all actives have a fitted effect of over 65% in size)
Method in brief: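 Steps: enzyme/substrate mix dispensed; compound added, 10 min RT; NADPH regeneration solution added, 60 min RT; luciferin detection buffer stops reaction; 20 min later luminescence measured.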

[10] = target: Alpha-galactosidase (Coffea arabica) (UniProt Q42656); test: Counterscreen for Glucocerebrosidase Inhibitors: qHTS Assay for Coffee Bean alpha-Galactosidase at pH 4.5 (AID 957; active = well fitted curve in the direction sought with a large enough effect; an effect the other way counts as inactive or inconclusive;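 also: plate controls were enzyme alone for no effect and no enzyme for full effect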)
Alpha-galactosidase (Coffea arabica), sequence (Q42656 whole entry, looked up): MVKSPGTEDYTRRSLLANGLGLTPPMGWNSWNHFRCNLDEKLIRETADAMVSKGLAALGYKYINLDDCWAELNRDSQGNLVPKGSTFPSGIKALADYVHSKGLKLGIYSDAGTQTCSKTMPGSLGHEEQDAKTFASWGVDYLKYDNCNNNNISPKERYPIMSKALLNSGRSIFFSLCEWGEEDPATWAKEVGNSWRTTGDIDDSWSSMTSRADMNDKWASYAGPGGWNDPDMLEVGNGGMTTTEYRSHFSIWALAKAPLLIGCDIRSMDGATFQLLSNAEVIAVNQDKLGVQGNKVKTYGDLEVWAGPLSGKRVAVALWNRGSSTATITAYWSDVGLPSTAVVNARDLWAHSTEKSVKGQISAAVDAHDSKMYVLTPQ
Method in brief: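 Green coffee bean enzyme (2 nM final) was incubated with compounds (0.7 nM to 77 uM) and 4-methylumbelliferyl alpha-D-galactopyranoside (80 uM final) in 50 mM citric acid, 0.005% Tween-20, pH 4.5, 20 min at room temperature; AC50 from Hill fits.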

[11] = target: Alpha-galactosidase (Coffea arabica) (UniProt Q42656); test: Counterscreen for Glucocerebrosidase Inhibitors: qHTS Assay for Coffee Bean alpha-Galactosidase at pH 5.9 (AID 998; active = well fitted curve in the direction sought with a large enough effect; an effect the other way counts as inactive or inconclusive;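 also: plate controls were uninhibited enzyme for no effect and no-enzyme basal signal for full effect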)
Method in brief: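 Green coffee bean enzyme (2 nM final) was incubated with compounds (0.7 nM–77 uM) and 4-methylumbelliferyl alpha-D-galactopyranoside (80 uM) in citrate buffer pH 5.9, 20 min at room temperature. High-pH stop; fluorescence 365/440 nm; AC50 from Hill fits.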

[12] = MultiTox-Fluor Cytotoxicity Assay - LYMP1-003 - Dead Cells (AID 961; active = well fitted curve in the direction sought with a large enough effect; an effect the other way counts as inactive or inconclusive; also: nearly all actives have a fitted effect of over 70% in size)
Method in brief: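 LYMP1-003 lymphoblastoid, 2500 cells/well, 5 hr settle then 16 hr cpd at 37 C; MultiTox-Fluor reagent 60 min RT; Ex/Em 485/520 dead-cell signal; norm. DMSO = 0%, 15 uM tetraoctylammonium bromide = 100%; Hill AC50.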

[13] = Cell Viability - LYMP1-003 - Assay at 40 hr (AID 964; active = well fitted curve in the direction sought with a large enough effect; an effect the other way counts as inactive or inconclusive; also: % is scaled to controls: 0 for no effect and ±100 for the full control effect; nearly all actives have a fitted effect of over 60% in size)
Method in brief: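 Human lymphoblastoid LYMP1-003 cells, 2500/well in complete medium, rested 5 hr at 37 C, then exposed to compounds for 40 hr at 37 C. Viability read as intracellular ATP by CellTiter-Glo luminescence; AC50 from Hill fits of concentration-response data.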

[14] = Cell Viability - LYMP2-010 (AID 981; active = well fitted curve in the direction sought with a large enough effect; an effect the other way counts as inactive or inconclusive; also: % is scaled to controls: 0 for no effect and ±100 for the full control effect; nearly all actives have a fitted effect of over 55% in size)
Method in brief: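 Human lymphoblastoid LYMP2-010 cells (2500/well) were preincubated 5 hr at 37 C, then exposed to compounds for 24 hr at 37 C in complete medium. Intracellular ATP was measured by CellTiter-Glo luminescence after 30 min at room temperature; AC50 from Hill-fitted concentration-response.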

[15] = qHTS assay for small molecule agonists of the antioxidant response element (ARE) signaling pathway (AID 651741; active = well fitted activation curve with a large enough effect in the signal ratio; the % refers to the signal ratio; also: % of control where 0% means no effect)
Method in brief: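 ARE-bla HepG2 cells (beta-lactamase reporter under ARE control) were plated at 2,000 cells/well, preincubated 5 h at 37 C/5% CO2, then treated with DMSO-dissolved compounds for 16 h at 37 C; LiveBLAzer B/G FRET substrate added, fluorescence read after 2 h at room temperature.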

[16] = target: Nuclear receptor ROR-gamma (Homo sapiens) (UniProt P51449); test: qHTS assay for small molecule antagonists of the retinoid-related orphan receptor gamma (ROR-gamma) signaling pathway (AID 651802; active = well fitted curve in the direction sought with a large enough effect; an effect the other way counts as inactive or inconclusive; also: % is scaled to controls: 0 for no effect and ±100 for the full control effect; nearly all actives have a fitted effect of over 60% in size)
Nuclear receptor ROR-gamma (Homo sapiens), sequence (P51449 whole entry, looked up): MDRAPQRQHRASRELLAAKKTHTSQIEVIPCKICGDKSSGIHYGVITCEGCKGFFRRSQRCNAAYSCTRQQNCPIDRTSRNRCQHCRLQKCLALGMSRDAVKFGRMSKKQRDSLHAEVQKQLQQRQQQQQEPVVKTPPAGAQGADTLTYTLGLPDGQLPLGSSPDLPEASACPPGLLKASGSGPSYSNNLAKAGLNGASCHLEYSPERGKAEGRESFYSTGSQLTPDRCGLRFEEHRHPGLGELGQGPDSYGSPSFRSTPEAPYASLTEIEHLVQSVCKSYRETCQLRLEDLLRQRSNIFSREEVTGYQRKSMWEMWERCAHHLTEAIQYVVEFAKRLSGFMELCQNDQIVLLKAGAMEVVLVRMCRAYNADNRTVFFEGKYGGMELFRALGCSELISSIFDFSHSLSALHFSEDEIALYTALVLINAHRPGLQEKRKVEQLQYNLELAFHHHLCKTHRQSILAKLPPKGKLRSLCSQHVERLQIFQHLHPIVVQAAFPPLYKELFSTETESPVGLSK
Method in brief: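 CHO cells carrying TET-inducible ROR-gamma and an ROR response element–luciferase reporter were exposed to compound, then induced with doxycycline. After 16hr at 37C, luminescence was read; lower signal indicates antagonism.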

[17] = qHTS assay for small molecule agonists of the antioxidant response element (ARE) signaling pathway measured by Nrf2-dependant transcriptional activity - cell viability counter screen (AID 720653; active = well fitted curve in the direction sought with a large enough effect in the repeat runs; an effect the other way counts as inactive or inconclusive; also: % is scaled to controls: 0 for no effect and ±100 for the full control effect); settings: ARE-bla HepG2 viability, CellTiter-Glo ATP luminescence, 16 h; max response: stronger effect = lower value
Method in brief: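 ARE-bla HepG2 cells (2,000/well) rested 5 hrs at 37C/5% CO2, then exposed to compounds in DMSO for 16 hrs. Viability was read in the same wells as intracellular ATP by luminescence, 30 min at room temperature after reagent addition.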

[18] = Primary qHTS to identify inhibitors of SARS-CoV-2 cell entry (AID 1645846); settings: activity change, negative = inhibition: at 57.1 µM (top of the series) unless noted; also: nearly all actives have a fitted effect of over 45% in size
Method in brief: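 HEK293 cells stably expressing human ACE2, pre-treated 1 h with compound, then infected with MLV particles pseudotyped with Wuhan-Hu-1 spike (C-terminal 19-aa truncation). Luciferase luminescence after 48 h at 37 °C, normalised to spike PP and bald PP.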

COc1cc(C(O)C(=O)O)ccc1O (stereo unspecified)
inactive: Potency [1] | Potency [2] | Potency [3] | Potency [4] | Potency [5]

COc1cc([C@@H]2c3cc4c(cc3[C@H](O)C3COC(=O)[C@@H]32)OCO4)cc(OC)c1OC (stereo partly specified)
inactive: Potency [1] | Potency [6] | outcome [7] | Potency [2] | Potency [3] | Potency [4] | Potency [5]

O=C(O)CCC(=O)N1CCCC1C(=O)O (stereo unspecified)
inactive: Potency [1] | Potency [2] | Potency [3] | Potency [4] | Potency [5]

Brc1c(Br)c(Br)c2n[nH]nc2c1Br
inactive: Potency [9] | outcome [10] | outcome [11] | Potency [1] | Potency [6] | Potency [2] | Potency [3] | Potency [4] | Potency [5]
active: Potency [8] 3.16 µM

CCOC(=O)c1ccccc1N
inactive: Potency [8] | Potency [12] | Potency [13] | Potency [14] | Potency [15] | Potency [16] | max response [17] 3.82% | Potency [2] | Potency [3] | Potency [4] | Potency [5]

CN1[C@@H](CC(=O)c2ccccc2)CCC[C@H]1C[C@H](O)c1ccccc1
inactive: Potency [1] | Potency [6] | outcome [7] | Potency [2] | Potency [3] | Potency [4] | Potency [5]

O=C(/C=C/c1ccc(O)c(O)c1)OCCc1ccccc1
inactive: Potency [1] | Potency [2] | Potency [3] | Potency [4] | Potency [5]

CCCCOc1cc(CC2CNC(=O)N2)ccc1OC (stereo unspecified)
inactive: Potency [1] | outcome [7] | Potency [2] | Potency [3] | Potency [4] | Potency [5]

NC1C=CC=C(C(=O)O)C1 (stereo unspecified)
inactive: Potency [1] | Potency [2] | Potency [3] | Potency [4] | Potency [5]

CC(C)COC(=O)c1ccccc1C(=O)OCC(C)C
inactive: Potency [8] | Potency [12] | Potency [13] | Potency [14] | Potency [16] | max response [17] 7.97% | Potency [2] | Potency [3] | Potency [4] | Potency [5]

CCCCCCCCCC[Si](C)(C)CCC(=O)NC(Cc1ccc(C)cc1)c1ccccc1 (stereo unspecified)
inactive: Potency [1] | outcome [7] | Potency [2] | Potency [3] | Potency [4] | Potency [5]

Oc1cc(O)cc(/C=C/c2ccc(O)c(O)c2)c1
-97.4%: activity change, negative = inhibition [18]
inactive: Potency [1] | outcome [7] | Potency [2] | Potency [3] | Potency [4] | Potency [5]

CN1C2CCC1CC(OC(=O)c1c[nH]c3ccccc13)C2 (stereo unspecified)
inactive: Potency [1] | outcome [7] | Potency [2] | Potency [3] | Potency [4] | Potency [5]

CNCCC(Oc1ccccc1C)c1ccccc1 (stereo unspecified)
inactive: Potency [1] | outcome [7] | Potency [2] | Potency [3] | Potency [4] | Potency [5]

Oc1cc2c(cc1O)C(c1ccccc1)CNCC2 (stereo unspecified)
inactive: Potency [1] | outcome [7] | Potency [2] | Potency [3] | Potency [4] | Potency [5]

CC(C)(C)NCC(O)COc1cccc2[nH]c(=O)[nH]c12 (stereo unspecified)
inactive: Potency [1] | outcome [7] | Potency [2] | Potency [3] | Potency [4] | Potency [5]

COc1cc(C(O)CO)ccc1O (stereo unspecified)
inactive: Potency [1] | outcome [7] | Potency [2] | Potency [3] | Potency [4] | Potency [5]

CC(N)(C(=O)O)c1ccc(C(=O)O)cc1 (stereo unspecified)
inactive: Potency [1] | outcome [7] | Potency [2] | Potency [3] | Potency [4] | Potency [5]

Nc1ncnc2c1ncn2C1CCCO1 (stereo unspecified)
inactive: Potency [1] | outcome [7] | Potency [2] | Potency [3] | Potency [4] | Potency [5]

OC(CN1CCN(c2cccc(Cl)c2)CC1)C(c1ccccc1)c1ccccc1 (stereo unspecified)
inactive: Potency [1] | outcome [7] | Potency [2] | Potency [3] | Potency [4] | Potency [5]

c1ccc(C2CN3CCSC3=N2)cc1 (stereo unspecified)
inactive: Potency [1] | outcome [7] | Potency [2] | Potency [3] | Potency [4] | Potency [5]

NC(C(=O)N[C@@H]1C(=O)N2C(C(=O)O)=C(Cl)CS[C@H]12)c1ccccc1 (stereo partly specified)
inactive: Potency [1] | outcome [7] | Potency [2] | Potency [3] | Potency [4] | Potency [5]

NC(=O)CC[C@H](N)C(=O)O
inactive: Potency [1] | outcome [7] | Potency [2] | Potency [3] | Potency [4] | Potency [5]

Cc1cccc(C)c1OCC(N)C(C)C (stereo unspecified)
inactive: Potency [1] | outcome [7] | Potency [2] | Potency [3] | Potency [4] | Potency [5]

CCCCCCCCCCCCCCCCCCOC[C@H](COP(=O)([O-])OCC[N+](C)(C)C)OC
inactive: Potency [1] | outcome [7] | Potency [2] | Potency [3] | Potency [4] | Potency [5]

C=CCN1CCc2c(cc(O)c(O)c2Br)[C@@H](c2ccccc2)C1
inactive: Potency [1] | outcome [7] | Potency [2] | Potency [3] | Potency [4] | Potency [5]

NC(Cc1cccc(-c2ccccc2CP(=O)(O)O)c1)C(=O)O (stereo unspecified)
inactive: Potency [1] | outcome [7] | Potency [2] | Potency [3] | Potency [4] | Potency [5]

O=C1O/C(=C/Br)CCC1c1cccc2ccccc12 (stereo unspecified)
inactive: Potency [1] | outcome [7] | Potency [2] | Potency [3] | Potency [4] | Potency [5]

CN1C2CCC1CC(OC(=O)C(O)c1ccccc1)C2 (stereo unspecified)
inactive: Potency [1] | outcome [7] | Potency [2] | Potency [3] | Potency [4] | Potency [5]

C=C(C)C1CC=C(C(=O)O)CC1 (stereo unspecified)
inactive: Potency [1] | outcome [7] | Potency [2] | Potency [3] | Potency [4] | Potency [5]

CCCCCCCCCCCCCCCCCC(=O)OC(CC(=O)O)C[N+](C)(C)C (stereo unspecified)
inactive: Potency [1] | outcome [7] | Potency [2] | Potency [3] | Potency [4] | Potency [5]

COC(=O)[C@H]1[C@H]2C[C@H]3c4[nH]c5ccccc5c4CCN3C[C@H]2CC[C@@H]1O
inactive: Potency [1] | outcome [7] | Potency [2] | Potency [3] | Potency [4] | Potency [5]

CC1=C(C(=O)O)N2C(=O)[C@@H](NC(=O)C(N)C3=CCC=CC3)[C@H]2SC1 (stereo partly specified)
inactive: Potency [1] | outcome [7] | Potency [2] | Potency [3] | Potency [4] | Potency [5]

C=CCN1CCc2cc(O)c(O)cc2C(c2ccccc2)C1 (stereo unspecified)
inactive: Potency [1] | outcome [7] | Potency [2] | Potency [3] | Potency [4] | Potency [5]

COc1cc(C(O)CO)ccc1OS(=O)(=O)O (stereo unspecified)
inactive: Potency [1] | outcome [7] | Potency [2] | Potency [3] | Potency [4] | Potency [5]

CNc1ncnc2c1ncn2[C@H]1C[C@H](OP(=O)(O)O)[C@@H](COP(=O)(O)O)O1
inactive: Potency [1] | outcome [7] | Potency [2] | Potency [3] | Potency [4] | Potency [5]

NC1(C(=O)O)CCc2cc(C(=O)O)ccc21 (stereo unspecified)
inactive: Potency [1] | outcome [7] | Potency [2] | Potency [3] | Potency [4] | Potency [5]

CC1C(=O)N(C)C(=O)c2nc[nH]c21 (stereo unspecified)
inactive: Potency [1] | outcome [7] | Potency [2] | Potency [3] | Potency [4] | Potency [5]

Nc1ccc(CCNc2ncnc3c2ncn3C2OC(CO)C(O)C2O)cc1 (stereo unspecified)
inactive: Potency [1] | outcome [7] | Potency [2] | Potency [3] | Potency [4] | Potency [5]
